sPLA2-III inh: Inhibits HGIII-sPLA2 liposome hydrolysis, primary screen. actives 0.56% (n = 370,000). QFRET BODIPY PC-A2 liposome hydrolysis, fluorescence. Q9NZ20. AID 743126. inhibition, % at 12.2 µM;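 active = inhibition above mean plus 3 SD of compounds lying within the high and low control bounds, cut at about 19% in these data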
Target sequence (Q9NZ20 whole entry, looked up): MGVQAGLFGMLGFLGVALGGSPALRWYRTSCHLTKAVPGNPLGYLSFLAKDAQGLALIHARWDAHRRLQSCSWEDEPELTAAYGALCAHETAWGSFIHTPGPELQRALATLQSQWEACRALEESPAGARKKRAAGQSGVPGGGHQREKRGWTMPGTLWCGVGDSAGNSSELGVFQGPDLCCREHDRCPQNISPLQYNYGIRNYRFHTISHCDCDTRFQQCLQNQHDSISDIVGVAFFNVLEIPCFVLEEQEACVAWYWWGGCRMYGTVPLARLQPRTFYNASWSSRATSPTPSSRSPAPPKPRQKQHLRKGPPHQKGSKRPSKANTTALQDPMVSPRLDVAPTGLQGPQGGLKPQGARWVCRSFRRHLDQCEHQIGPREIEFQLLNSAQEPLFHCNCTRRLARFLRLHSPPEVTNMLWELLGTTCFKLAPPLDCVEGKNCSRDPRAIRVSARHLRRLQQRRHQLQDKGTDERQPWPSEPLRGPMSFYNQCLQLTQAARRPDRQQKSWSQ
Efflux pump mplx: blocks antifungal efflux pumps in multiplex yeast assay; S. cerevisiae Candida pump triplex, Nile Red efflux; actives 0.44% (n = 330,000); inhibition, % at 10 µM; AID 485275;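 active = plate passing quality check with inhibition over a set limit, or well fluorescence over plate mean plus 4 SD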;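 also: Nile Red retained in pooled yeast measured as flow cytometry median fluorescence; higher means more Nile Red kept so more efflux inhibition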
SKN-1 inh: blocks SKN-1 activity in C. elegans; C. elegans VP596 Pgst-4::GFP/RFP ratio, acrylamide-induced, 24 h; inhibition, % at 21.8 µM; actives 0.49% (n = 360,000);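 active = interference check ratio from 0.5 to 1.5 plus GFP to RFP signal ratio inhibition reaching or exceeding a fixed threshold, cut at about 30% in these data, passing the limit was not always enough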
SUMO Mot1 rescue: SUMOylation pathway inhibition by Mot1-301 growth rescue | S. cerevisiae Mot1-301 growth rescue, ATP luminescence, 38.5C; percent above DMSO median, 100 means doubled | growth rescue, % at 18.8 µM | actives 1% (n = 320,000);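 active = every valid replicate shows activation above 250% relative to neutral control wells; inactive = the rest, any valid replicate at or below 250%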
Large screens that a line does not name were inactive. In the library only some 2.2% were active in any assay of this set; here they are far more common.

COc1ccccc1/C=C/C(=O)Nc1ccc(S(=O)(=O)Nc2cc(C)nc(C)n2)cc1	SUMO Mot1 rescue 351
Brc1cccc(Cn2ccc3ccc(-c4ccc5ccn(Cc6cccc(Br)c6)c5c4)cc32)c1	none (no result: Efflux pump mplx, SKN-1 inh, SUMO Mot1 rescue)
O=C(N=C1N=C2C=CC(Br)=CN2Cc2ccccc21)c1ccc([N+](=O)[O-])cc1[N+](=O)[O-]	SKN-1 inh 60
COc1ccc(C)cc1S(=O)(=O)NC1CCCCCC1	none
COc1ccc(-c2nc3c(Cl)cc(C(F)(F)F)cn3c2Cc2ccc(C)cc2)cc1OC	none (no result: Efflux pump mplx, SUMO Mot1 rescue)
COc1ccc(C(=O)NCC2CCN(C(=O)C(=O)c3cc4ccccc4o3)CC2)c(OC)c1	none (no result: Efflux pump mplx, SKN-1 inh, SUMO Mot1 rescue)
O=C(Nc1nc2c(ccc3ccccc32)s1)c1ccco1	SKN-1 inh 81
Oc1c(/C=N/c2ccccn2)sc2ccccc12	SUMO Mot1 rescue active
COc1cc(OC)cc(-n2c3nc4ccccc4nc3c3c(=O)n(CC4CCCO4)cnc32)c1 (centres undefined)	Efflux pump mplx 1.1 (no result: SKN-1 inh)
CCS(=O)(=O)NCc1ccc2c(c1)cc(C)n2C	none
Clc1ccc(CSc2nccn2Cc2ccccc2)cc1	SKN-1 inh 38
COc1ccc(C=C2CCc3ccccc3C2=O)cc1	none (no result: Efflux pump mplx, SUMO Mot1 rescue)
CCc1c(C)nc2cc(-c3ccccc3)[nH]n2c1=O	SKN-1 inh 36
CCCN1C(=O)/C(=C/c2ccc(N3CCCC3)c(C)c2)NC1=S	SKN-1 inh 46
O=C(CSc1nnc(COc2ccccc2)n1Cc1ccco1)Nc1ccc2c(c1)OCO2	none (no result: Efflux pump mplx, SKN-1 inh, SUMO Mot1 rescue)
O=C1C[C@@H](O)[C@H](O)c2cccc(O)c21	none (no result: Efflux pump mplx, SKN-1 inh, SUMO Mot1 rescue)
CN1C(=O)C(O)(CC(=O)/C=C/c2ccco2)c2cc(Br)ccc21 (centres undefined)	none
O=C(NC(=S)Nc1cccc(O)c1)c1cncc(Br)c1	none
O=C(/C=C/Nc1ccc(F)cc1F)c1cccs1	SKN-1 inh 60
CC(=O)OC[C@]12CC[C@H]3[C@@](C)(CC[C@H]4C(C)(C)CCC[C@]34C)[C@@H]1C[C@H](C1=CC(=O)O[C@H]1OC(C)=O)O2	SUMO Mot1 rescue 910 (no result: sPLA2-III inh, SKN-1 inh)
CCCCCCCCCC(=O)N[C@@H]1c2cc(OC)c(OC)cc2C[C@H]1O	none (no result: SUMO Mot1 rescue)
CCc1ccc([C@@H]2CC=C(C(=O)O)[C@H](c3ccc(Br)cc3)N2S(=O)(=O)c2ccc(C)cc2)cc1	SUMO Mot1 rescue 300
Cc1ccc(OCCCCn2cnc3ccccc32)c(C)c1	SKN-1 inh 44
COc1ccc(S(=O)(=O)Nc2cc(Sc3ncn[nH]3)c(O)c3ccccc23)cc1	none (no result: Efflux pump mplx, SKN-1 inh, SUMO Mot1 rescue)
O=C(NCCc1cccc(F)c1)c1cc2ccccn2n1	none (no result: Efflux pump mplx, SKN-1 inh, SUMO Mot1 rescue)
Clc1ccc(-c2csc(-c3cccnc3)n2)s1	SKN-1 inh 92
Cn1c(/C(C#N)=C/c2ccc(O)cc2)nc2ccccc21	none
COC(=O)c1ccc(Nc2nnc(-c3ccc(C)c(S(=O)(=O)NCC4CCCO4)c3)c3ccccc23)cc1 (centres undefined)	none
COc1ccc(C(C)=O)cc1COC(=O)c1ccc(C)c(S(=O)(=O)N2CCOCC2)c1	none
Fc1ccc2cc(-c3ccsc3)ncc2c1	SUMO Mot1 rescue 282
O=C(NCc1ccccc1)[C@H]1CCCN1C(=O)[C@H]1CCCN1C(=O)c1cccc(F)c1	none (no result: Efflux pump mplx, SKN-1 inh, SUMO Mot1 rescue)
Cc1ccc(-c2nc3ncccc3o2)cc1NC(=S)NC(=O)c1ccco1	none
S=C(Nc1ccccc1)Nc1nc2ccccc2n1CCOc1ccc(Cl)cc1	SKN-1 inh 59
Cc1cc(O)cc(C)c1Cl	none
Cc1cc(C)cc(OCC(O)CN2CCN(Cc3ccc4c(c3)OCO4)CC2)c1 (centres undefined)	SUMO Mot1 rescue 310
CCOC(=O)C1=C(C)N(CCCC(=O)O)C(=O)NC1c1ccc2ccccc2c1 (centres undefined)	none
CCCC(=O)N1CCC[C@]2(CC[C@@H](CCC#N)O2)C1	none (no result: Efflux pump mplx, SKN-1 inh, SUMO Mot1 rescue)
CCOC(=O)NCc1ccc2c(c1)cc(C)n2C	SKN-1 inh 52
CCOc1cc(Br)c(CN2C(=O)NC3(CCCCCC3)C2=O)cc1OCC	none
CCN(CCCNC(=O)CC(C(=O)N1CCc2ccccc21)n1ccnc1)c1cccc(C)c1 (centres undefined)	SKN-1 inh 38
CCOC(=O)C1(CCOc2ccccc2)CCN(Cc2cc(OC)ccc2OC)CC1	none
O=C(c1cc(-c2cccnc2)nc2ccccc12)N1CCN(S(=O)(=O)c2cccs2)CC1	none
Cc1ccc(N2C(=O)c3ccc(C(=O)O)cc3C2=O)c(C)c1	SUMO Mot1 rescue 313
NS(=O)(=O)c1ccc(OC(=O)CNC(=O)OCc2ccccc2)cc1	none
COc1ccccc1NS(=O)(=O)c1cc2c3c(c1)CCN3C(=O)CC2	none
CCOC(=O)c1c(C)[nH]c(C)c1C(=O)COC(=O)/C=C/c1ccc(OC(F)F)cc1	none
CCCC(O)(c1ccc(Cl)cc1)C(CN1CCOCC1)c1ccc(Cl)cc1 (centres undefined)	SUMO Mot1 rescue 292
S=C(NCc1ccccn1)Nc1cccc(Cl)c1	none (no result: SUMO Mot1 rescue)
CSC1=NC2(CC(c3ccccc3)Oc3cc(O)ccc32)CC(C)(C)N1 (centres undefined)	SKN-1 inh 43
Clc1ccc2nc(CSc3ncn[nH]3)cn2c1	none
COc1ccc(-n2c(SCC(=O)Nc3ccc(Oc4ccccc4)cc3)nnc2-c2ccccc2)cc1	none (no result: Efflux pump mplx, SKN-1 inh, SUMO Mot1 rescue)
c1ccc2c(c1)CC1(CCCC1)n1nnnc1-2	none
Nc1nc(CSc2nc3ccccc3[nH]2)nc(N2CCOCC2)n1	SUMO Mot1 rescue 317
CSC1SCC2C(=O)N(C)C(C(C)C)C(=O)OCC(NC(=O)c3cnc4ccccc4n3)C(=O)NC(C)C(=O)N(C)C1C(=O)N(C)C(C(C)C)C(=O)OCC(NC(=O)c1cnc3ccccc3n1)C(=O)NC(C)C(=O)N2C (centres undefined)	SKN-1 inh 42 (no result: Efflux pump mplx, SUMO Mot1 rescue)
O=C(Nc1nc2c(s1)CCc1ccccc1-2)c1ccco1	SKN-1 inh 41 (no result: SUMO Mot1 rescue)
O=C(CSc1nnc(-c2ccccc2)n1-c1ccc(Cl)cc1)Nc1ccc2cn[nH]c2c1	none (no result: Efflux pump mplx, SKN-1 inh, SUMO Mot1 rescue)
COCCNC(=O)C(c1cccs1)N(Cc1ccccc1)C(=O)Cn1nnc2ccccc21 (centres undefined)	SUMO Mot1 rescue 284
Cc1ccc(NC(=O)c2ccc(F)cc2F)cc1	SKN-1 inh 41 (no result: Efflux pump mplx)
COCC(=O)N1CCCc2ccccc21	none
CC(C)[C@H](NC(=O)[C@H]1N2C(=O)c3ccccc3C2SC1(C)C)C(=O)NCc1ccco1 (some centres undefined)	none
Cc1cc2[nH]c(=O)c(=O)[nH]c2cc1S(=O)(=O)N1CCC(C)CC1	none
Cc1cccc(NC(=S)N(CCCN2CCOCC2)C(C)c2cc3ccccc3o2)c1C (centres undefined)	none
Cc1cccc(C(=O)N2CCc3cc(-c4nc(NC(=O)Cn5nnc6ccccc6c5=O)sc4C)ccc32)c1	SUMO Mot1 rescue 378 (no result: sPLA2-III inh, SKN-1 inh)
N#C/C(=C\c1ccco1)C(=O)NCC1CCCO1 (centres undefined)	none
CCOC(=O)C1(C)CCCCCN1C(=O)c1snnc1C (centres undefined)	none (no result: Efflux pump mplx, SUMO Mot1 rescue)
COc1ccc(NC(C)=O)cc1NC(=O)CSc1nc2ncccc2[nH]1	SUMO Mot1 rescue 331
CN(N=Nc1cccc([N+](=O)[O-])c1)c1ccccc1	SKN-1 inh 48
COc1ccc(CN2CCN(C(=O)CCC(=O)c3ccc(C)s3)CC2)cc1OC	none
Cc1ccsc1C=Nc1ccc(O)cc1	SKN-1 inh 28 (no result: sPLA2-III inh)

Screens deposited in PubChem by several laboratories.
